“And” between values parts separate entries of the source, which are not always exact repeats. Equal entries are not always repeated. The campaign covered roughly 310,000 compounds. About 11,000 (3.5%) were called active. Not shown: some 4% with an inconclusive outcome. Only a selection was taken, and actives are over-represented in it overall. Unmarked numbers belong to inactive results. Calls follow the shape of the dose curve; as a rule, active = well fitted inhibition curve with a large enough effect; inconclusive = small, poorly fitted or top-dose-only effect, or another doubt; inactive = no such curve, though single readings can be large or run the other way.
Each compound was assayed against 4'-phosphopantetheinyl transferase ffp (Bacillus subtilis) (UniProt Q9F4F7) (assay: qHTS Assay for Inhibitors of Bacillus subtilis Sfp phosphopantetheinyl transferase (PPTase)). Details: Biochemical Sfp PPTase activity.
Excerpt: Assay Submitter: Michael Burkart, University of California, San Diego
Screening Center PI: Austin, C.P.
Screening Center: NIH Chemical Genomics Center [NCGC]
The covalent attachment of a phosphopantetheinyl (4'-PP) arm to a variety of synthases and other proteins is a key posttranslational protein modification. The 4'-PP is installed on the proteins post-translationally from coenzyme A (CoA) on a conserved serine residue by action of phosphopantetheinyl transferase (PPTase) enzymes. Phosphopantetheinylation is essential for synthase activity, and removal of the PPTase gene precludes natural product synthesis in microorganisms, or in the case of fatty acid biosynthesis, renders the organism unviable. PPTase enzymes belong to a distinct structural superfamily. Within bacteria, these enzymes are grouped into two classes based upon primary structure, the AcpS-Type and Sfp-Type PPTases.
Sfp-type PPTases, corresponding to an activator of surfactin production in Bacillus subtilis, are responsible for modifying type I polyketide and nonribosomal peptide synthases of prokaryotes. Sfp-type PPTases are responsible for the activation of a variety of pathogen-associated virulence factors. Among these compounds are toxins such as mycolactone from Mycobacterium ulcerans, siderophores such as vibriobactin from Vibrio cholerae or mycobactin from Mycobacterium tuberculosis, as well as the mycolic acids which form the waxy cell wall of Mycobacteria. The biosyntheses of these natural products are considered attractive targets for drug design.
In search of small molecule Sfp-PPTase inhibitors, a fluorescence quenching assay was developed for detection of Bacillus subtilis Sfp-PPTase enzymatic activity in a miniaturized high-throughput format. The consensus ybbr acceptor peptide […] was N-terminally labeled with Black Hole Quencher-2 (BHQ-2) and used in combination with rhodamine-labeled coenzyme A as a co-substrate.
Inhibition of Sfp-PPTase was detected by recording the fluorescence intensity change over a 30-minute reaction period at a 525 nm excitation and 598 nm emission. Reagents were supplied by Michael Burkart and Timothy Foley, University of California at San Diego.
This BioAssay deposition is for validation of the developed Sfp-PPtase assay.
Assay Buffer: 50 mM Hepes-Na pH 7.6, 10 mM MgCl2, 0.01% Nonidet P-40, and 0.01% BSA.
3 uL of Sfp-PPTase enzyme (final concentration 15 nM) and 1 uL of substrate mixture (final concentration for rhodamine-CoA and BHQ-2-YbbR 5 uM and 12.5 uM, respectively) dispensed in columns 1, 2, 5 - 48. Columns 1 and 2 used to generate neutral control (uninhibited reaction)
Three uL of reagents, consisting of buffer (in columns 3 and 4 as negative control) and Sfp-PPTase (in columns 1, 2, 5 - 48) were dispensed into 1,536-well Greiner black solid bottom plate. Compounds (23 nL) were transferred via Kalypsys pintool equipped with 1,536-pin array. The plate was incubated for 15 min at room temperature, followed by the addition of 1 uL substrate to start the reaction. The plate was then centrifuged at 1000 rpm for 15 seconds, and the fluorescence intensity recorded on a ViewLux High-throughput CCD imager (Perkin-Elmer) using standard BODIPY optics (525 nm excitation and 598 nm emission). The plate was then incubated for 30 minutes, and a second read on the ViewLux was performed. The fluorescence intensity difference over the 30-minute period was used to calculate the respective reaction rate for each well.
With `Cc1ccnc(-n2c(C)cc(/C=C3\C(=O)NC(=S)N(C)C3=O)c2C)c1` the Potency was 25.1 µM (active).
Compound `NC[C@H](O)c1ccc(O)cc1` has a largest response in the series, negative = inhibition of 5.47%.
Work on `Cc1cc(C)cc(NC(=S)NC2CC3CCCC(C2)N3Cc2cccs2)c1` (configuration not stated) yielded a largest response in the series, negative = inhibition of 14.7%.
`O=c1[nH]c(O)c(C=Nc2cc(F)cc(F)c2)c(=O)[nH]1` showed a largest response in the series, negative = inhibition of -4.22%.
For `CN1[C@@H]2CC[C@H]1CC(OC(=O)c1cc(Cl)cc(Cl)c1)C2` (some centres not stated), the largest response in the series, negative = inhibition was 10.2%.
With `N[C@H](Cc1o[nH]c(=O)c1Cl)C(=O)O` the Potency was 79.4 µM (active).
Compound `c1ccc(CN2CC[C@@]3(CCCNC3)C2)cc1` has a largest response in the series, negative = inhibition of 1.98%.
In the case of `CNC(C)[C@@H](O)c1ccccc1` (some centres not stated), the largest response in the series, negative = inhibition was 20.7%.
`O=C(O)CCn1cc(C=C2C(=O)NC(=S)NC2=O)c(-c2cccc(Br)c2)n1` was tested, and the Potency was 25.1 µM (active).
`C=CCN1CCC23c4c5ccc(O)c4O[C@H]2C(=O)CC[C@@]3(O)C1C5` (some centres not stated) gave a largest response in the series, negative = inhibition of 7.15%.
`C=CCN(CC=C)C(=O)Nc1ccc(OCC)cc1` showed a largest response in the series, negative = inhibition of 0.3%.
Work on `O=C(Cc1ccccc1)N1CCN(C2CCCCCC2)CC1` yielded a largest response in the series, negative = inhibition of -9.44%.
In the case of `O=C1NC(=O)N(c2ccccc2)C(=O)/C1=C/c1ccc([N+](=O)[O-])s1`, the Potency was 35.5 µM (active).
For `CC(=O)[O][Sn]([c]1ccccc1)([c]1ccccc1)[c]1ccccc1`, the Potency was 1.41 µM (active).
`CCOC(=O)C1(CCc2ccccc2)CCN(Cc2ccco2)CC1` gave a largest response in the series, negative = inhibition of -10.9%.
Compound `CCCCCCCCCCCCCC(=O)O[C@@H]1[C@@H](C)[C@@]2(O)[C@@H](C=C(CO)C[C@]3(O)C(=O)C(C)=C[C@@H]23)[C@@H]2C(C)(C)[C@]12OC(C)=O` has a largest response in the series, negative = inhibition of 9.82%.
For `COc1ccc(CN2C(=O)NC(=O)/C(=C\c3ccc(OC)c(OC)c3OC)C2=O)cc1`, the Potency was 56.2 µM (active).
`CC(C)Oc1cccc(C(=O)C2CCCN(C3CCOCC3)C2)c1` (configuration not stated) gave a largest response in the series, negative = inhibition of 17.1%.
Compound `Cc1c(C(=O)O)cccc1-n1c(C)cc(/C=C2\C(=O)NC(=O)N(c3ccc4c(c3)OCO4)C2=O)c1C` has a largest response in the series, negative = inhibition of -16.8%.
Work on `Cc1ccc(C2CN(C)CC2C(=O)c2ccc(F)cc2)cc1` (configuration not stated) yielded a largest response in the series, negative = inhibition of 15%.
With `COC([CH2][Hg])CNC(=O)c1ccccc1OCC(=O)O` (configuration not stated) the Potency was 0.398 µM (active).
`CN(C)C(=O)Oc1cc(=O)n2c3c(cccc13)CCC2` was tested, and the largest response in the series, negative = inhibition was 10.3%.
For `CN1CCN(C(=O)O[C@@H]2c3nccnc3C(=O)N2c2ccc(Cl)cn2)CC1`, the largest response in the series, negative = inhibition was -8.07%.
For `CC1CCCCN1Cc1cccnc1` (configuration not stated), the largest response in the series, negative = inhibition was -23.2%.
In the case of `C=CCN1C(=O)NC(=O)/C(=C/c2ccc(OCC(=O)Nc3ccc(C)cc3)cc2)C1=O`, the Potency was 35.5 µM (active).
In the case of `c1ccc2c(c1)[I+]c1ccccc1-2`, the largest response in the series, negative = inhibition was -15.8% and 9.27%.
Compound `CC(=O)OC1C2CCC3C1(CC(O)[C@@]1(O)[C@@H](CC(O)C1(C)C)[C@]3(C)O)C[C@@]2(C)O` (some centres not stated) has a largest response in the series, negative = inhibition of 6.04%.
Work on `O=C(N/N=C/c1ccc([N+](=O)[O-])o1)c1cc([N+](=O)[O-])cc([N+](=O)[O-])c1O` yielded a largest response in the series, negative = inhibition of -16.6%.
`CN(C)[C@@H]1C(=O)C(C(N)=O)=C(O)[C@@]2(O)C(=O)C3=C(O)c4c(O)cccc4[C@@](C)(O)C3CC12` (some centres not stated) showed a largest response in the series, negative = inhibition of -6.86%.
Compound `N#Cc1c(Cl)c(Cl)c(Cl)c(C#N)c1Cl` has a largest response in the series, negative = inhibition of -8.59%.
Compound `C=CCSSCC=C` has a largest response in the series, negative = inhibition of -26.6%.
`CN(C)C(=O)Oc1cc(OC(=O)N(C)C)cc(C(O)CNC(C)(C)C)c1` (configuration not stated) gave a largest response in the series, negative = inhibition of 2.1%.
With `CC(c1ccccc1)(c1ccccc1)c1ccncc1` the largest response in the series, negative = inhibition was 5%.
Compound `COc1ccc(NC(=O)N2CCC3(CC2)OCCO3)c(OC)c1` has a largest response in the series, negative = inhibition of -7.26%.
In the case of `c1cc2c(cc1CCNC1CCCCCC1)OCO2`, the largest response in the series, negative = inhibition was -0.383%.
With `Cc1cc(C=C2C(=O)NC(=O)NC2=O)c(C)n1-c1ccncc1` the Potency was 56.2 µM (active).
With `Cc1ncsc1CCCl` the Potency was 79.4 µM (active).
Compound `CN1CCCC(=C(c2cccs2)c2cccs2)C1` has a largest response in the series, negative = inhibition of 3.76%.
Work on `CO[C@H]1[C@@H](O)[C@@H](C)O[C@H](O[C@H]2[C@H](Oc3cccc4c(O)c5c(=O)oc6ccc(C)c7c(=O)oc(c34)c5c67)O[C@H](C)[C@H](O)[C@@H]2O)[C@@H]1O` yielded a largest response in the series, negative = inhibition of -22.5%.
Compound `O=C(N/N=C/c1c(O)n(C2CC2)c(=S)[nH]c1=O)c1ccccc1Cl` has a largest response in the series, negative = inhibition of 9.37%.
Work on `CCN1C[C@]2(COC)C(O)C[C@H](OC)[C@@]34C5C[C@]6(O)C(OC)C(O)[C@](OC(C)=O)(C5C6OC(=O)c5ccccc5)C(C(OC)C23)C14` (some centres not stated) yielded a largest response in the series, negative = inhibition of 5.25%.
For `C[C@]12O[C@H](C[C@@]1(O)C(=O)O)n1c3ccccc3c3c4c(c5c6ccccc6n2c5c31)CNC4=O`, the largest response in the series, negative = inhibition was -2.27%.
Compound `Fc1cccc(F)c1CN1CCN(Cc2c(F)cccc2F)CC1` has a largest response in the series, negative = inhibition of 16%.
With `COC(=O)N(c1ccc(OC)cc1)P1(=S)OCCC(C)O1` (configuration not stated) the Potency was 12.6 µM (active).
For `CC(C(=O)Nc1ccc(Cl)cc1Cl)N1CC=C(c2ccccc2)CC1` (configuration not stated), the Potency was 56.2 µM (active).
In the case of `O=P1(Oc2ccccc2)CC(O)C(O)C(COCc2ccccc2)O1` (configuration not stated), the largest response in the series, negative = inhibition was -2.12%.
`CC(=O)c1c(O)c(C)c(O)c(Cc2c(O)c3c(c(C(=O)/C=C/c4ccccc4)c2O)OC(C)(C)C=C3)c1O` was tested, and the largest response in the series, negative = inhibition was -11.4% and -12.1% and -5.71%.
For `c1cncc(CNC2=NCCC2)c1`, the largest response in the series, negative = inhibition was 12.2%.
In the case of `O=c1[nH]c(=O)n(-c2ccccc2)c(O)c1C=NC12CN3CN(CN(C3)C1)C2`, the largest response in the series, negative = inhibition was -28%.
Work on `CN1C2CC3CC1C(O3)C2O` (configuration not stated) yielded a largest response in the series, negative = inhibition of -0.102%.
Work on `CC(C)(O)c1[se]c2ccccc2c1I` yielded a largest response in the series, negative = inhibition of -14.3%.
For `C/C(=C\C=C/[C@@H](C)C(=O)O)[C@H]1CN[C@H](C(=O)O)[C@@H]1CC(=O)O`, the Potency was 63.1 µM (active).
In the case of `CCN1C[C@]2(C)CC[C@H](O)[C@@]34[C@@H]5CC6[C@@H](OC)C[C@@](O)([C@@H]5[C@@H]6O)[C@H](C[C@@H]23)[C@H]14`, the largest response in the series, negative = inhibition was 12.6%.
In the case of `CN(C)CC1CCCCC1=O` (configuration not stated), the largest response in the series, negative = inhibition was 9.1%.
For `O=C1NC(=O)N(Cc2ccco2)C(=O)/C1=C\c1ccc(-c2ccc(F)cc2)o1`, the Potency was 31.6 µM (active).
Compound `CCN1C[C@@]2(COC)CC[C@H](OC)[C@]34[C@@H]1[C@]1(OCO[C@@]15C[C@@H](OC)C1C[C@H]3[C@H]5[C@@H]1OC)[C@H](O)[C@@H]24` has a largest response in the series, negative = inhibition of 4.99%.
In the case of `CCOC(=O)C(O)(c1ccc(NC(=O)c2ccco2)c(OC)c1)C(F)(F)F` (configuration not stated), the largest response in the series, negative = inhibition was 3.62%.

— PubChem BioAssay AID1490 (National Center for Advancing Translational Sciences (NCATS), 2009)
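Also: the enzyme is Sfp with the accession as filed and its product quenches rhodamine fluorescence.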
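For largest response in the series, negative = inhibition in this document: 0% = enzyme reaction without inhibitor and -100% = no enzyme wells.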
Potency is read from the fitted curve at half-maximal effect.
